In PubChem BioAssay (NCI):
Several values for one entry are separate records, joined by “and”; a condition that tells them apart may be missing. Equal entries are not always repeated. About 83,000 compounds went through this panel and 20% of them were active in at least one assay; those are over-represented in the sample as a whole.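 Testing used 96-well plates and a 48-hour single-concentration exposure. Example: -40 means 40% of the starting cells died.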 More than one record can exist for a structure, and the calls need not agree. Activity calls are given as the source filed them.

Experiments:
Experiment in all cases: NCI-60 one-dose screen, 48 h (100 = growth as untreated, 0 = no growth, -100 = all killed)
SK-MEL-2 melanoma = details: 10 µM
EKVX NSCLC = details: 10 µM
SN12C renal = details: 10 µM
UO-31 renal = details: 10 µM
TK-10 renal = test system: TK-10 renal
ACHN renal = details: 10 µM
CAKI-1 renal = details: 10 µM
A498 renal = details: 10 µM
Description: Growth inhibition of the A498 human tumor cell line is measured as a screen for anti-cancer activity. Cells are grown in 96 well plates and exposed to the test compound for 48 hours. Compounds are tested at a single concentration, which is 10^-5 M for most compounds. The reported endpoint is percent growth (GI% or GIPRCNT), where numbers from 0 - 100% represent growth inhibition, and numbers from -100% - 0 represent cell death. For example, a value of 40 represents 60% growth inhibition. A value of 0 means no net growth occurred over the course of the experiment. A value of -40 indicates 40% of cells at the beginning of the experiment died by the end of the experiment. A value of -100 means all cells are dead at the end of the experiment.
NCI-60 Human Tumor Cell Lines Screen was performed using the standard one-dose NCI protocol, which is described in more detail at https://dtp.cancer.gov/discovery_development/nci-60/default.htm.
Compounds with GIPRCNT values below 10 were considered active. Activity score was based on GIPRCNT using the following formula: […]
Score is 0 for GIPRCNT values of 100 or above, 50 for GIPRCNT values of 0, and 100 for GIPRCNT values of -100.

CCRF-CEM leukemia = details: 10 µM
MOLT-4 leukemia = details: 10 µM
SR leukemia = details: 10 µM
RPMI-8226 leukemia = details: 10 µM
OVCAR-8 ovarian = details: 10 µM
OVCAR-5 ovarian = details: 10 µM
OVCAR-4 ovarian = details: 10 µM
SK-OV-3 ovarian = details: 10 µM
IGROV1 ovarian = details: 10 µM
OVCAR-3 ovarian = details: 10 µM
HS 578T breast = details: 10 µM
NCI/ADR-RES ovarian = details: 10 µM

`CN(C)CCOC1(Cc2ccc(Cl)cc2Cl)CCC(C(C)(C)C)CC1` (stereo unspecified) was tested, and the growth (SK-MEL-2 melanoma) was 94.8% (inactive) and 54.6% (inactive), the growth (EKVX NSCLC) was 48.2% (inactive) and 54.6% (inactive) and the growth (SN12C renal) was 18.8% (inactive) and -12.6% (active). For the same molecule, the growth (UO-31 renal) was 29.3% (inactive) and 30.2% (inactive), the growth (TK-10 renal; 10 µM) was 60.4% (inactive) and 61.9% (inactive) and the growth (ACHN renal) was 48.7% (inactive) and -4.79% (active). The growth (CAKI-1 renal) was 36.2% (inactive) and 22.1% (inactive), the growth (A498 renal) was 63.9% (inactive) and 63.3% (inactive) and the growth (CCRF-CEM leukemia) was 4.16% (active) and -9.84% (active). The growth (MOLT-4 leukemia) was -14.2% (active) and -16.7% (active), the growth (SR leukemia) was -34.8% (active) and -29.5% (active) and the growth (RPMI-8226 leukemia) was 11.6% (inactive) and -10% (active). The growth (OVCAR-8 ovarian) was 36.5% (inactive) and -27.3% (active), the growth (OVCAR-5 ovarian) was 43.8% (inactive) and 5.22% (active) and the growth (OVCAR-4 ovarian) was 36.1% (inactive) and 15.1% (inactive). For the same molecule, the growth (SK-OV-3 ovarian) was 69.6% (inactive) and 57.8% (inactive), the growth (IGROV1 ovarian) was 41.7% (inactive) and 25.3% (inactive) and the growth (OVCAR-3 ovarian) was 39.5% (inactive) and 11.1% (inactive). The growth (HS 578T breast) was 52.4% (inactive) and 49.6% (inactive) and the growth (NCI/ADR-RES ovarian) was 27% (inactive) and 44.4% (inactive).
`Cc1ccc(Sc2ccccc2N)cc1` was tested, and the growth (SK-MEL-2 melanoma) was 15.9% (inactive), the growth (EKVX NSCLC) was 121% (inactive) and the growth (SN12C renal) was 89% (inactive). The growth (UO-31 renal) was 81.5% (inactive), the growth (TK-10 renal; 10 µM) was 98% (inactive) and the growth (ACHN renal) was -20% (active). The growth (CAKI-1 renal) was 62.5% (inactive), the growth (A498 renal) was 118% (inactive) and the growth (CCRF-CEM leukemia) was 88.2% (inactive). For the same molecule, the growth (MOLT-4 leukemia) was 81.2% (inactive), the growth (SR leukemia) was 71.6% (inactive) and the growth (RPMI-8226 leukemia) was 89.8% (inactive). For the same molecule, the growth (OVCAR-8 ovarian) was 79.1% (inactive), the growth (OVCAR-5 ovarian) was 82.7% (inactive) and the growth (OVCAR-4 ovarian) was 93.6% (inactive). The growth (SK-OV-3 ovarian) was 94.9% (inactive), the growth (IGROV1 ovarian) was 76.2% (inactive) and the growth (OVCAR-3 ovarian) was 121% (inactive). The growth (HS 578T breast) was 110% (inactive) and the growth (NCI/ADR-RES ovarian) was 84.3% (inactive).
For `COc1cc([C@@H]2c3cc4c(cc3[C@@H](Nc3ccc(NC(=O)c5cc([N+](=O)[O-])cn5C)cc3)[C@H]3COC(=O)[C@H]23)OCO4)cc(OC)c1O`, the growth (TK-10 renal; 100 µM) was -28.8% (active).
For `Cc1cc(N(CCOS(C)(=O)=O)CCOS(C)(=O)=O)ccc1C=Nc1ccc(-c2nc(Cc3ccccc3)sc2C)cc1`, the growth (SK-MEL-2 melanoma) was 86.3% (inactive), the growth (EKVX NSCLC) was 11.1% (inactive) and the growth (SN12C renal) was 52.3% (inactive). The growth (UO-31 renal) was 22.2% (inactive), the growth (TK-10 renal; 10 µM) was 14.2% (inactive) and the growth (ACHN renal) was -23.2% (active). For the same molecule, the growth (CAKI-1 renal) was -32% (active), the growth (A498 renal) was -48.7% (active) and the growth (CCRF-CEM leukemia) was 23.4% (inactive). The growth (MOLT-4 leukemia) was 14.2% (inactive), the growth (SR leukemia) was 23.4% (inactive) and the growth (RPMI-8226 leukemia) was 62.3% (inactive). The growth (OVCAR-5 ovarian) was 67% (inactive), the growth (SK-OV-3 ovarian) was 3.43% (active) and the growth (IGROV1 ovarian) was 11.4% (inactive). The growth (OVCAR-3 ovarian) was 41.9% (inactive), the growth (HS 578T breast) was 79.8% (inactive) and the growth (NCI/ADR-RES ovarian) was 40.7% (inactive).
In the case of `C=C1C(=O)OC2CC1C(OC(C)=O)C/C(C)=C/CC/C(C)=C\CCC2(C)O` (stereo unspecified), the growth (SK-MEL-2 melanoma) was 41.5% (inactive), the growth (EKVX NSCLC) was 59.3% (inactive) and the growth (SN12C renal) was 40.6% (inactive). For the same molecule, the growth (UO-31 renal) was -39.8% (active), the growth (TK-10 renal; 10 µM) was -11.8% (active) and the growth (TK-10 renal; 100 µM) was -98.1% (active). For the same molecule, the growth (ACHN renal) was -5.85% (active), the growth (CAKI-1 renal) was 16% (inactive) and the growth (A498 renal) was 87.3% (inactive). The growth (CCRF-CEM leukemia) was -17.1% (active), the growth (MOLT-4 leukemia) was -14.4% (active) and the growth (SR leukemia) was -25.1% (active). The growth (RPMI-8226 leukemia) was -22.3% (active), the growth (OVCAR-5 ovarian) was 65.7% (inactive) and the growth (OVCAR-4 ovarian) was -0.648% (active). For the same molecule, the growth (SK-OV-3 ovarian) was 102% (inactive), the growth (OVCAR-3 ovarian) was 3.4% (active) and the growth (HS 578T breast) was 72% (inactive). The growth (NCI/ADR-RES ovarian) was 17.9% (inactive).
In the case of `C#CCN(Cc1ccc2nc(N)[nH]c(=O)c2c1)c1ccc(C(=O)NC(CCC(=O)O)C(=O)O)cc1` (stereo unspecified), the growth (SK-MEL-2 melanoma) was 143% (inactive), the growth (EKVX NSCLC) was 55.6% (inactive) and the growth (SN12C renal) was 48.9% (inactive). The growth (TK-10 renal; 10 µM) was 78.5% (inactive), the growth (ACHN renal) was 30.1% (inactive) and the growth (CAKI-1 renal) was 33.2% (inactive). For the same molecule, the growth (A498 renal) was 110% (inactive), the growth (CCRF-CEM leukemia) was 22.5% (inactive) and the growth (MOLT-4 leukemia) was 39.1% (inactive). For the same molecule, the growth (RPMI-8226 leukemia) was 51.3% (inactive), the growth (OVCAR-8 ovarian) was 39.3% (inactive) and the growth (OVCAR-5 ovarian) was 107% (inactive). For the same molecule, the growth (OVCAR-4 ovarian) was 103% (inactive), the growth (SK-OV-3 ovarian) was 49.7% (inactive) and the growth (IGROV1 ovarian) was 109% (inactive). For the same molecule, the growth (OVCAR-3 ovarian) was 67.2% (inactive), the growth (HS 578T breast) was 88.9% (inactive) and the growth (NCI/ADR-RES ovarian) was 47.7% (inactive).
With `CC1=CC(=C(c2ccc(N)cc2)c2ccc(N)cc2)C=CC1=N` the growth (SK-MEL-2 melanoma) was -27.7% (active) and 41.7% (inactive), the growth (EKVX NSCLC) was 15.5% (inactive) and 46.2% (inactive) and the growth (SN12C renal) was 10.3% (inactive) and 6.77% (active). The growth (UO-31 renal) was 32% (inactive) and 85.8% (inactive), the growth (TK-10 renal; 10 µM) was 38.2% (inactive) and 15.3% (inactive) and the growth (ACHN renal) was 28.9% (inactive) and 58.6% (inactive). The growth (CAKI-1 renal) was 65.5% (inactive), the growth (A498 renal) was -7.24% (active) and 57.3% (inactive) and the growth (CCRF-CEM leukemia) was 19.3% (inactive) and 35.8% (inactive). For the same molecule, the growth (MOLT-4 leukemia) was 10.4% (inactive) and 51.9% (inactive), the growth (SR leukemia) was 14.7% (inactive) and 24.8% (inactive) and the growth (RPMI-8226 leukemia) was -15.6% (active) and 33.4% (inactive). For the same molecule, the growth (OVCAR-8 ovarian) was 6.23% (active) and 16% (inactive), the growth (OVCAR-5 ovarian) was 46.8% (inactive) and 53.3% (inactive) and the growth (OVCAR-4 ovarian) was 24.1% (inactive) and 33.7% (inactive). For the same molecule, the growth (SK-OV-3 ovarian) was 38.2% (inactive), the growth (IGROV1 ovarian) was 70% (inactive) and the growth (OVCAR-3 ovarian) was -35.6% (active) and 28.4% (inactive). For the same molecule, the growth (HS 578T breast) was 23.6% (inactive) and 89.5% (inactive) and the growth (NCI/ADR-RES ovarian) was 86.6% (inactive) and 101% (inactive).
`O=[N+]([O-])c1cc[n+]([O-])cc1` was tested, and the growth (SK-MEL-2 melanoma) was 110% (inactive), the growth (EKVX NSCLC) was 110% (inactive) and the growth (SN12C renal) was 92.8% (inactive). For the same molecule, the growth (UO-31 renal) was 93.6% (inactive), the growth (TK-10 renal; 10 µM) was 110% (inactive) and the growth (ACHN renal) was 114% (inactive). For the same molecule, the growth (CAKI-1 renal) was 106% (inactive), the growth (A498 renal) was 93.8% (inactive) and the growth (CCRF-CEM leukemia) was 121% (inactive). For the same molecule, the growth (MOLT-4 leukemia) was 69.3% (inactive), the growth (SR leukemia) was 107% (inactive) and the growth (RPMI-8226 leukemia) was 102% (inactive). The growth (OVCAR-8 ovarian) was 103% (inactive), the growth (OVCAR-5 ovarian) was 145% (inactive) and the growth (OVCAR-4 ovarian) was 111% (inactive). For the same molecule, the growth (SK-OV-3 ovarian) was 130% (inactive), the growth (IGROV1 ovarian) was 107% (inactive) and the growth (OVCAR-3 ovarian) was 114% (inactive). For the same molecule, the growth (HS 578T breast) was 104% (inactive) and the growth (NCI/ADR-RES ovarian) was 103% (inactive).
For `COc1ccc(C(=O)C(CN(C)C)CN(C)C)cc1`, the growth (SK-MEL-2 melanoma) was 149% (inactive), the growth (EKVX NSCLC) was -17% (active) and the growth (SN12C renal) was 98.9% (inactive). The growth (UO-31 renal) was 17% (inactive), the growth (TK-10 renal; 10 µM) was 15.7% (inactive) and the growth (ACHN renal) was -85.5% (active). For the same molecule, the growth (CAKI-1 renal) was -84.8% (active), the growth (A498 renal) was 99% (inactive) and the growth (CCRF-CEM leukemia) was 36.3% (inactive). For the same molecule, the growth (MOLT-4 leukemia) was -32% (active), the growth (SR leukemia) was -46.3% (active) and the growth (RPMI-8226 leukemia) was 64.3% (inactive). The growth (OVCAR-8 ovarian) was 41.1% (inactive), the growth (OVCAR-5 ovarian) was 116% (inactive) and the growth (OVCAR-4 ovarian) was -93.8% (active). The growth (SK-OV-3 ovarian) was 108% (inactive), the growth (IGROV1 ovarian) was 140% (inactive) and the growth (OVCAR-3 ovarian) was -85% (active). For the same molecule, the growth (HS 578T breast) was 83% (inactive) and the growth (NCI/ADR-RES ovarian) was 101% (inactive).
